{"source": "PubChem BioAssay AID1063", "about": "(University of Pittsburgh Molecular Library Screening Center, 2008)", "note": "The campaign covered roughly 200,000 compounds. About 18,000 (9%) were called active. This excerpt belongs to a sample that is enriched for actives. Unmarked numbers belong to inactive results. Cut-off read from the data, not from the text of the source: active = inhibition above about 50%; inactive = the rest."}
{"test": "Leishmania major promastigote growth inhibition, primary screen (AID 1063);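 note: promastigotes grown with compound for 44 hours at 28 °C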", "conditions": "Leishmania major promastigotes, resazurin fluorescence viability; at 10 µM; stronger effect = higher value"}
{"smiles": "CCN1CCc2nc(NC(=O)c3cc(F)c(F)cc3Cl)sc2C1", "inhibition": "-0.49%"}
{"smiles": "Cn1c(=O)c2c(nc(N/N=C/c3cccs3)n2Cc2ccc(Br)cc2)n(C)c1=O", "inhibition": "60.3% (active)"}
{"smiles": "COc1ccc(-c2nnc(SC(C)C#N)o2)cc1", "note": "(stereo not drawn)", "inhibition": "-3.1%"}
{"smiles": "Cc1ccccc1CC1(CO)CCCN(C(=O)c2cc(-c3ccccc3)no2)C1", "note": "(stereo not drawn)", "inhibition": "-3.77%"}
{"smiles": "COc1ccc(C(=O)NC(=S)NNC(=O)c2c(-c3ccccc3)noc2C)cc1", "inhibition": "-0.99%"}
{"smiles": "O=C(c1ccc2c(c1)OCO2)N1CCOCC1", "inhibition": "-6.99%"}
{"smiles": "Cc1cc(C)n(CC(=O)Nc2ccc([N+](=O)[O-])cc2)n1", "inhibition": "-2.52%"}
{"smiles": "O=S1(=O)CC/C(=N\\Nc2ccc(F)cc2)c2ccsc21", "inhibition": "-11.7%"}
{"smiles": "CN1CCN(C(c2cc3cc4c(cc3[nH]c2=O)OCCO4)c2nnnn2C2CCCC2)CC1", "note": "(stereo not drawn)", "inhibition": "-6.88%"}
{"smiles": "CCCCc1nc(NCc2ccccc2)c(C#N)c2c1CCCC2", "inhibition": "40.6%"}
{"smiles": "O=C(Nc1ccc(N2C(=O)c3cccc4cccc(c34)C2=O)cc1)c1ccc(N2CCCCC2)c([N+](=O)[O-])c1", "inhibition": "75% (active)"}
{"smiles": "COc1ccc(C(=O)NC(=S)NNC(=O)CCc2ccccc2)cc1", "inhibition": "93.2% (active)"}
{"smiles": "Cc1cccc(N2C(=O)CC(SC(N)=Nc3ccccc3)C2=O)c1", "note": "(stereo not drawn)", "inhibition": "45.7%"}
{"smiles": "COc1cc(NC(=O)c2cccnc2SC)cc(OC)c1", "inhibition": "1.73%"}
{"smiles": "CCOC(=O)c1ccc(NC(=O)C2CC(=O)Nc3nc4ccccc4n32)cc1", "note": "(stereo not drawn)", "inhibition": "-4.72%"}
{"smiles": "CC(=O)Nc1ccc(NC(=O)COc2ncnc3ccccc23)cc1", "inhibition": "-2.61%"}
{"smiles": "COC(=O)c1ccc(NC(=O)c2cc(Cl)ccc2OC)cc1", "inhibition": "-3.49%"}
{"smiles": "Cc1ccc(NC(=O)C2(N3CCC3=O)CCCCC2)cc1", "inhibition": "-5.4%"}
{"smiles": "Cc1ccc(CN2CCN(Cc3ccc4ncccc4c3)CC2CCO)cc1", "note": "(stereo not drawn)", "inhibition": "73.7% (active)"}
{"smiles": "CCc1ccccc1NC(=S)N(CCN1CCCCCC1)Cc1ccco1", "inhibition": "21.6%"}
{"smiles": "O=C(NC1CCN(Cc2ccccc2)CC1)c1c(F)cccc1F", "inhibition": "21.7%"}
{"smiles": "COc1cccc(NC(=O)c2ccc(S(=O)(=O)N(C)C)cc2)c1", "inhibition": "-7.02%"}
{"smiles": "O=C(NC1CCCCCC1)c1cccnc1Sc1ccc(Cl)cc1", "inhibition": "-4.38%"}
{"smiles": "CCOc1ccccc1C(=O)NC1CC2CCCC(C1)N2Cc1ccccc1", "note": "(stereo not drawn)", "inhibition": "16%"}
